Screening data from PubChem.
LYPLA2 counter = LYPLA2 inhibitors, primary screen, counter-screen for PME1 inhibitor project, biochemical, fluorescence polarization, FP-Rh probe ABPP. recombinant LYPLA2. inhibition, % at 5.9 µM. hit rate 0.38% among 320,000. AID 2177, 2009;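 active = inhibition above the screen-wide mean plus 3 SD, limit set per campaign, cut at about 26% in these data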;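 note: 0% = LYPLA2 with DMSO and 100% = wells lacking LYPLA2 enzyme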
Fam108B inh = mouse Fam108B serine hydrolase inhibitors, primary screen, counter-screen for RBBP9 inhibitor project, biochemical, fluorescence polarization; recombinant Fam108B, FP-Rh probe fluorescence polarization; inhibition, % at 9.51 µM; hit rate 0.33% among 300,000; AID 1947, 2009;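 active = inhibition above the screen mean inhibition plus 3 SD, computed separately per campaign, cut at about 18% in these data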;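 note: inhibitors lower polarization as less probe binds the enzyme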
PME-1 primary = PME-1 inhibitors via competitive probe labeling, primary screen, biochemical, fluorescence polarization, FP-Rh probe, HTS; recombinant PME-1; inhibition, % at 5.9 µM; hit rate 0.53% among 320,000; AID 2130, 2009;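 active = inhibition above the campaign mean of all compounds plus 3 SD, cut at about 26% in these data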;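 note: competitive labeling of PME-1 active site by serine hydrolase directed probe; 0% = PME-1 with DMSO and 100% = wells lacking PME-1 enzyme; inhibitors block probe labeling so polarization falls and inhibition rises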
LYPLA1 inh = LYPLA1 inhibitors, primary screen, counter-screen for PME1 inhibitor project, biochemical, fluorescence polarization, FP-Rh probe ABPP; Acyl-protein thioesterase 1 (Homo sapiens), O75608; recombinant LYPLA1; inhibition, % at 5.9 µM; hit rate 0.16% among 320,000;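 active = inhibition above the mean of all tested compounds plus 3 SD, set per campaign, cut at about 14% in these data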;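 note: inhibitors block serine hydrolase probe labeling of LYPLA1 so polarization falls; 0% = enzyme with DMSO and 100% = wells lacking LYPLA1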
Target sequence (O75608 whole entry, looked up): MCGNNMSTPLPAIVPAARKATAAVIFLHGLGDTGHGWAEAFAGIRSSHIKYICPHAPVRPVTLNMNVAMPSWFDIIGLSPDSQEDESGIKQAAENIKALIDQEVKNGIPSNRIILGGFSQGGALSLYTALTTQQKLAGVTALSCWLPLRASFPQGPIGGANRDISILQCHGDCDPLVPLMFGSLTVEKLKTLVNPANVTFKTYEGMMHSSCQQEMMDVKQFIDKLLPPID
PREPL inh = PREPL enzyme inhibitors, primary screen, biochemical, fluorescence polarization | recombinant PREPL, fluorescence polarization activity-based probe | inhibition, % at 5.96 µM | hit rate 0.68% among 320,000 | AID 2751, 2010;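 note: 0% = enzyme with DMSO and 100% = wells lacking enzyme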
PREPL confirm = human PREPL enzyme inhibitors, confirmation, biochemical, fluorescence polarization; shares compounds with PREPL inh; recombinant PREPL, fluorescence polarization activity probe; inhibition, % at 5.96 µM; hit rate 67% among 2,000; AID 2803, 2010;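 note: 0% = protein with DMSO and 100% = wells lacking protein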
Active calls of the source: *; / = not tested or not shown. A selection: hits, their analogues and other compounds. The true share with any hit is near 1.3%. Cut-off read from the data, not from the text of the source, unless noted: active = inhibition above about 43%; inactive = the rest.

SMILES	LYPLA2 counter	Fam108B inh	PME-1 primary	LYPLA1 inh	PREPL inh	PREPL confirm
O=C(NCCc1ccccc1)c1ccc2nc(-c3ccco3)c(-c3ccco3)nc2c1	12	11	30*	-7	74*	74*
CCOC(=O)[C@H]1[C@H]2COc3cc(OC)ccc3[C@@H]2N2C(=O)CN(Cc3ccc(OC)cc3)C(=O)[C@@]12C	5	/	-4	2	22	/
C#CCOCCOCCOCCNc1nc(N2CCN(C(=O)[C@H](CCCCN)n3cc([C@@H](N)C(C)CC)nn3)CC2)nc(N2CCN(C(=O)[C@H](Cc3cc4ccccc4[nH]3)n3cc([C@@H](N)CC(C)C)nn3)CC2)n1 (stereo partly drawn)	-3	-1	1	-3	58*	58*
O=C(CSc1nc2ccc(NC(=O)c3ccccc3C(=O)O)cc2s1)Nc1ccc(F)c([N+](=O)[O-])c1	-2	2	24	-6	51*	14
CN(C)CCn1nnc2c(=O)oc3ccccc3c21	0	-2	0	0	-5	/
N#C/C(=C\C1CC2C=CC1C2)c1nc2ccccc2[nH]1 (stereo not drawn)	5	1	-4	-2	48*	9
COc1ccc(-c2cc3nc4ccccc4n3c(N)c2C#N)cc1	3	7	-7	-1	24	/
COc1ccc(-n2c(CN3CCN(Cc4ccccc4)CC3)nc3ccc([N+](=O)[O-])cc3c2=O)c(OC)c1	3	1	6	2	51*	38
O=C(COc1ccc(Cl)cc1)Nc1cc2c3c(c1)CC(=O)N3CCC2	-1	2	2	0	47*	35
Clc1ccc(-c2nc3cnccn3c2Nc2ccc3c(c2)OCO3)cc1	-4	16	12	0	25	/
C#CCOCCOCCOCCNc1nc(N2CCN(C(=O)Cn3cc(CCCCN)nn3)CC2)nc(N2CCN(C(=O)Cn3cc(CCCCN)nn3)CC2)n1	-3	-2	-4	-1	7	/
O=C(CN1CCN(c2ccc(O)cc2)CC1)Nc1cc([N+](=O)[O-])ccc1Cl	0	-2	3	-3	52*	53*
Cc1csc(=O)n1CCC(=O)OCC(=O)Nc1cc([N+](=O)[O-])ccc1Cl	6	10	-2	1	18	/
Cc1nn(-c2ccccc2)c(N)c1N=Nc1ccc2ccccc2c1	-4	3	14	-5	31	/
Cc1cccc(OCC(=O)Nc2ccc(N3CCN(C(=O)c4ccco4)CC3)cc2)c1C	2	0	0	1	48*	47*
CCCn1c(N)c(C(=O)CN(C)CC(=O)Nc2cccc(F)c2)c(=O)[nH]c1=O	-1	/	2	-2	1	/
Cc1ccc(N(CN2C(=O)C3C4CCC(C4)C3C2=O)C(=O)c2ccco2)cc1 (stereo not drawn)	6	-2	-5	1	-10	/
O=C(COc1ccccc1[N+](=O)[O-])N/N=C/c1cccc(OC(=O)c2ccc3c(c2)OCO3)c1	-5	-21	-13	1	47*	20
Nc1ccc2nc(CCCCCCCCc3nc4ccc(N)cc4[nH]3)[nH]c2c1	6	3	3	-1	70*	23
CCOc1ccccc1/C=C/c1onc(C)c1S(=O)(=O)N1CCC(C(=O)N(CC)CC)CC1	-6	-5	-2	3	11	/
Cc1ccc(C)n1-c1ccc(C(=O)NN)s1	4	3	4	-2	56*	17
CC1(C)C(=O)Nc2ccccc2N1C(=O)COc1cc(Cl)ccc1Cl	2	/	4	1	14	/
C[C@H](NC(=O)[C@H](Cc1ccccc1)n1c(=O)[nH]c2ccccc2c1=O)C(=O)N1CCC(C(=O)O)CC1	-4	2	-4	-2	0	/
NC(=O)[C@@H]1CCCNc2c(I)cc([N+](=O)[O-])cc2C(=O)N[C@@H](CCCN=C(N)N)C(=O)N[C@@H](CCCN=C(N)N)C(=O)N1	10	2	0	1	61*	59*
COc1cc(OC)cc(C(=O)N2CCC(C(=O)NCCc3ccccc3)CC2)c1	5	8	3	4	13	/
COc1cccc(C2CC(c3ccc(F)cc3)Nc3nc(N)nn32)c1 (stereo not drawn)	-1	0	0	3	44*	46*
O=C(NC1(C(F)(F)F)N=C2SCCN2C1=O)c1ccccc1F (stereo not drawn)	4	-3	1	-1	2	/
